From PubChem BioAssay (NCI)
This is part of a sample that, as a whole, favours compounds with a hit. Of some 83,000 tested, about 20% had one in any assay.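 For each line, cells grew in 96-well plates with the test compound present at a single concentration for 48 hours.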 The source made the active and inactive calls. Rule for the calls: active = growth percent below 10; inactive = the rest.

Columns and labels:
Assay in all cases: NCI-60 one-dose screen, 48 h (100 = growth as untreated, 0 = no growth, -100 = all killed)
Details in all cases: 10 µM unless noted
SK-MEL-2 melanoma = test system: SK-MEL-2 melanoma
EKVX NSCLC = test system: EKVX NSCLC
SN12C renal = test system: SN12C renal
UO-31 renal = test system: UO-31 renal
TK-10 renal = test system: TK-10 renal
ACHN renal = test system: ACHN renal
CAKI-1 renal = test system: CAKI-1 renal
A498 renal = test system: A498 renal
CCRF-CEM leukemia = test system: CCRF-CEM leukemia
MOLT-4 leukemia = test system: MOLT-4 leukemia
SR leukemia = test system: SR leukemia
RPMI-8226 leukemia = test system: RPMI-8226 leukemia
OVCAR-8 ovarian = test system: OVCAR-8 ovarian
OVCAR-5 ovarian = test system: OVCAR-5 ovarian
SK-OV-3 ovarian = test system: SK-OV-3 ovarian
IGROV1 ovarian = test system: IGROV1 ovarian
OVCAR-3 ovarian = test system: OVCAR-3 ovarian
HS 578T breast = test system: HS 578T breast
NCI/ADR-RES ovarian = test system: NCI/ADR-RES ovarian
OVCAR-4 ovarian = test system: OVCAR-4 ovarian

Measured: growth

C=C(c1ccc(C(=O)O)cn1)c1cc2c(cc1C)C(C)(C)CCC2(C)C
inactive: SK-MEL-2 melanoma 84% | EKVX NSCLC 83.9% | SN12C renal 95.7% | UO-31 renal 81.5% | TK-10 renal 131% | ACHN renal 91.8% | CAKI-1 renal 87.9% | A498 renal 80% | CCRF-CEM leukemia 83.5% | MOLT-4 leukemia 95.7% | SR leukemia 82.7% | RPMI-8226 leukemia 66.5% | OVCAR-8 ovarian 83.7% | OVCAR-5 ovarian 121% | SK-OV-3 ovarian 75.5% | IGROV1 ovarian 98.9% | OVCAR-3 ovarian 87.6% | HS 578T breast 69.5% | NCI/ADR-RES ovarian 83.6%

N#Cc1c(NC(=O)c2cccs2)[n+]([O-])c2ccc(Cl)cc2[n+]1[O-]
inactive: SK-MEL-2 melanoma 59.3% | EKVX NSCLC 98.7% | SN12C renal 99.8% | UO-31 renal 98.6% | TK-10 renal 118% | ACHN renal 99.5% | CAKI-1 renal 73% | A498 renal 41.4% | CCRF-CEM leukemia 95.9% | MOLT-4 leukemia 97.3% | SR leukemia 109% | RPMI-8226 leukemia 104% | OVCAR-8 ovarian 108% | OVCAR-5 ovarian 114% | SK-OV-3 ovarian 94% | OVCAR-3 ovarian 81.5% | HS 578T breast 56.9% | NCI/ADR-RES ovarian 99.2%

COc1ccc(C(c2cc(OC)c(OC)c(OC)c2)N2CCN(Cc3ccccc3)CC2)cc1 (configuration not stated)
inactive: SK-MEL-2 melanoma 27.4% | EKVX NSCLC 82.7% | SN12C renal 88.4% | UO-31 renal 68.8% | TK-10 renal 84.8% | ACHN renal 92.8% | CAKI-1 renal 66.7% | A498 renal 51.9% | CCRF-CEM leukemia 68.8% | MOLT-4 leukemia 53.5% | SR leukemia 16.1% | OVCAR-8 ovarian 92.6% | OVCAR-5 ovarian 84.7% | OVCAR-4 ovarian 97% | SK-OV-3 ovarian 66.2% | IGROV1 ovarian 63% | OVCAR-3 ovarian 69% | HS 578T breast 59.1% | NCI/ADR-RES ovarian 61.6%

O=S(=O)(c1ccccc1)N1CCCN(c2nc(-c3ccccc3)nc3nc(-c4ccccc4)oc23)CC1
inactive: SK-MEL-2 melanoma 108% | EKVX NSCLC 107% | SN12C renal 98.5% | UO-31 renal 85.3% | TK-10 renal 114% | ACHN renal 104% | CAKI-1 renal 91.7% | A498 renal 96.9% | CCRF-CEM leukemia 105% | MOLT-4 leukemia 100% | SR leukemia 104% | OVCAR-8 ovarian 104% | OVCAR-5 ovarian 106% | OVCAR-4 ovarian 105% | SK-OV-3 ovarian 103% | IGROV1 ovarian 100% | OVCAR-3 ovarian 117% | HS 578T breast 116% | NCI/ADR-RES ovarian 104%

Oc1c(I)cc(-c2nc3ccccc3s2)cc1CN(Cc1ccccn1)Cc1ccccn1
active: EKVX NSCLC 8.07% | UO-31 renal -26.6% | ACHN renal 8.93% | CAKI-1 renal 5.39% | CCRF-CEM leukemia 7.86% | MOLT-4 leukemia 0.129% | SR leukemia 6.31% | IGROV1 ovarian 5.99% | NCI/ADR-RES ovarian -2.29%
inactive: SK-MEL-2 melanoma 14.8% | SN12C renal 17.3% | TK-10 renal 14.5% | A498 renal 18.1% | OVCAR-8 ovarian 10.9% | OVCAR-5 ovarian 49.7% | OVCAR-4 ovarian 31.9% | SK-OV-3 ovarian 18.5% | OVCAR-3 ovarian 31.5% | HS 578T breast 46.8%

CCN(CC)CCOc1nc2c3ccc(Cl)cc3nn2c2ccccc12
inactive: SK-MEL-2 melanoma 72.5% | EKVX NSCLC 28.9% | SN12C renal 19.9% | TK-10 renal 51% | CAKI-1 renal 16.5% | CCRF-CEM leukemia 30.6% | MOLT-4 leukemia 10.9% | OVCAR-8 ovarian 28.6% | OVCAR-5 ovarian 34% | SK-OV-3 ovarian 56% | IGROV1 ovarian 10.1% | OVCAR-3 ovarian 54.6% | HS 578T breast 55.2% | NCI/ADR-RES ovarian 25.3%
active: UO-31 renal -13.2% | ACHN renal 8.93% | A498 renal -12.2% | SR leukemia 5.43% | RPMI-8226 leukemia -8.15%

COc1cc(/C=C2\C(=O)N(c3c(Cl)cccc3Cl)c3ccccc32)cc(OC)c1OCCCCCCn1c2ccccc2c(=O)c2ccccc21
inactive: SK-MEL-2 melanoma 96.2% | EKVX NSCLC 111% | SN12C renal 96.8% | UO-31 renal 74.3% | TK-10 renal 112% | ACHN renal 91.9% | CAKI-1 renal 82.9% | A498 renal 123% | CCRF-CEM leukemia 104% | MOLT-4 leukemia 90% | SR leukemia 85.7% | RPMI-8226 leukemia 102% | OVCAR-8 ovarian 98.3% | OVCAR-5 ovarian 88.6% | SK-OV-3 ovarian 110% | IGROV1 ovarian 75.5% | OVCAR-3 ovarian 104% | HS 578T breast 113% | NCI/ADR-RES ovarian 109%

O=C(CCCCl)NNc1nccc(Nc2ccc(S(=O)(=O)Nc3ccncc3)cc2)n1
inactive: SK-MEL-2 melanoma 92.7% | EKVX NSCLC 105% | SN12C renal 102% | UO-31 renal 92.2% | TK-10 renal 85.8% | ACHN renal 104% | CAKI-1 renal 93.9% | A498 renal 110% | CCRF-CEM leukemia 116% | MOLT-4 leukemia 112% | SR leukemia 95% | OVCAR-8 ovarian 106% | OVCAR-5 ovarian 103% | OVCAR-4 ovarian 101% | SK-OV-3 ovarian 101% | IGROV1 ovarian 101% | OVCAR-3 ovarian 104% | HS 578T breast 112% | NCI/ADR-RES ovarian 99.8%

COC(=O)c1c2c(c(C)[n+]([O-])c1C)C(=O)C=CC2=O
inactive: EKVX NSCLC 98.3% | TK-10 renal 72.9% | A498 renal 60.8% | SR leukemia 20.2% | SK-OV-3 ovarian 90.3%
active: SK-MEL-2 melanoma -63.1% | SN12C renal -87.7% | UO-31 renal -64.8% | ACHN renal -37.6% | CAKI-1 renal 2.19% | CCRF-CEM leukemia 0.622% | MOLT-4 leukemia -1.84% | OVCAR-8 ovarian -6.72% | OVCAR-5 ovarian -61.1% | OVCAR-4 ovarian -16.6% | IGROV1 ovarian -38.2% | OVCAR-3 ovarian -8.77% | HS 578T breast 0.0938% | NCI/ADR-RES ovarian -19.8%

O=C(Cn1cc(CN2C(=O)c3ccccc3S2(=O)=O)nn1)Nc1cccc(Cl)c1
inactive: SK-MEL-2 melanoma 96.7% | EKVX NSCLC 103% | SN12C renal 110% | UO-31 renal 101% | TK-10 renal 103% | ACHN renal 102% | CAKI-1 renal 98.5% | A498 renal 110% | CCRF-CEM leukemia 104% | MOLT-4 leukemia 107% | SR leukemia 113% | RPMI-8226 leukemia 104% | OVCAR-8 ovarian 113% | OVCAR-5 ovarian 112% | SK-OV-3 ovarian 79.3% | IGROV1 ovarian 108% | OVCAR-3 ovarian 106% | HS 578T breast 107% | NCI/ADR-RES ovarian 93.1%

COc1cc(-c2nc(SCCC(C)C)nc(N3CCOCC3)c2C#N)cc(OC)c1OC
inactive: SK-MEL-2 melanoma 116% | EKVX NSCLC 100% | SN12C renal 54.9% | UO-31 renal 73.9% | TK-10 renal 46.5% | ACHN renal 101% | CAKI-1 renal 76.2% | A498 renal 108% | CCRF-CEM leukemia 78.8% | MOLT-4 leukemia 89.2% | OVCAR-8 ovarian 43.1% | OVCAR-5 ovarian 102% | SK-OV-3 ovarian 88.6% | IGROV1 ovarian 79.6% | HS 578T breast 76.7% | NCI/ADR-RES ovarian 79%
active: SR leukemia -10.1% | OVCAR-4 ovarian -25.2% | OVCAR-3 ovarian -33.3%

Fc1ccc(CNc2c3ccccc3nc3ccccc23)cc1
active: A498 renal -1.77% | MOLT-4 leukemia 8.68% | SR leukemia 6.59%
inactive: SK-MEL-2 melanoma 43.8% | EKVX NSCLC 35.6% | SN12C renal 25.7% | UO-31 renal 13.5% | TK-10 renal 30.2% | ACHN renal 12.5% | CAKI-1 renal 25.5% | CCRF-CEM leukemia 26% | OVCAR-8 ovarian 22.3% | OVCAR-5 ovarian 38.5% | OVCAR-4 ovarian 33.2% | SK-OV-3 ovarian 39.9% | IGROV1 ovarian 21.9% | OVCAR-3 ovarian 38.7% | HS 578T breast 39.5% | NCI/ADR-RES ovarian 29.7%

CCCCC(=O)Nc1ncc(Cc2ccccc2Cl)s1
inactive: SK-MEL-2 melanoma 55.8% | EKVX NSCLC 57.6% | SN12C renal 42.4% | UO-31 renal 44.6% | TK-10 renal 62.8% | ACHN renal 61.4% | CAKI-1 renal 37.8% | A498 renal 48.5% | CCRF-CEM leukemia 57.3% | MOLT-4 leukemia 28.5% | SR leukemia 25.8% | RPMI-8226 leukemia 49.2% | OVCAR-8 ovarian 49% | OVCAR-5 ovarian 59% | SK-OV-3 ovarian 63.3% | OVCAR-3 ovarian 30.1% | HS 578T breast 31.3% | NCI/ADR-RES ovarian 23.7%

CN1CCN(CCOc2ccc(-c3cnc4c(-c5ccc(C(F)(F)F)cc5)cnn4c3)cc2)CC1
active: CCRF-CEM leukemia -13.7% | MOLT-4 leukemia -51.3% | SR leukemia -8.03% | RPMI-8226 leukemia 1.38% | OVCAR-3 ovarian -3.51%
inactive: SK-MEL-2 melanoma 63.3% | EKVX NSCLC 60.1% | SN12C renal 53.7% | UO-31 renal 38.1% | TK-10 renal 67.4% | ACHN renal 58.8% | CAKI-1 renal 31% | A498 renal 69.5% | OVCAR-8 ovarian 27.2% | OVCAR-5 ovarian 79.7% | SK-OV-3 ovarian 85.6% | IGROV1 ovarian 38.8% | HS 578T breast 56% | NCI/ADR-RES ovarian 52.8%

CCCCCCC(=O)Nc1ncc(Cc2ccc(C)cc2)s1
active: OVCAR-3 ovarian 8.65%
inactive: SK-MEL-2 melanoma 63.4% | EKVX NSCLC 53.4% | SN12C renal 49.4% | UO-31 renal 44.8% | TK-10 renal 65.8% | ACHN renal 46.3% | CAKI-1 renal 35.2% | A498 renal 19.5% | CCRF-CEM leukemia 21.3% | MOLT-4 leukemia 35.2% | SR leukemia 20.4% | RPMI-8226 leukemia 40.1% | OVCAR-8 ovarian 45.5% | OVCAR-5 ovarian 58.1% | SK-OV-3 ovarian 31.8% | IGROV1 ovarian 44.2% | HS 578T breast 21.7% | NCI/ADR-RES ovarian 29%

Cc1ccc(/C=C/C(=O)c2ccc(NC(=O)CSc3nc4c([nH]3)c(=O)n(C)c(=O)n4C)cc2)c(C)c1
inactive: SK-MEL-2 melanoma 91.9% | EKVX NSCLC 78.1% | SN12C renal 57.1% | UO-31 renal 70.4% | TK-10 renal 83.5% | ACHN renal 38.8% | CAKI-1 renal 48.1% | A498 renal 40.2% | CCRF-CEM leukemia 65.3% | MOLT-4 leukemia 62.1% | SR leukemia 30.4% | OVCAR-8 ovarian 40.3% | OVCAR-5 ovarian 124% | OVCAR-4 ovarian 36.9% | SK-OV-3 ovarian 30.9% | IGROV1 ovarian 36.3% | OVCAR-3 ovarian 13.8% | HS 578T breast 27.4% | NCI/ADR-RES ovarian 82.7%
